CF NFkB block – inhibitors of cystic fibrosis induced NF-kB; 360,000 compounds, 0.86% hits; inhibition, % at 5 µM; KKLEB NF-kB-GFP reporter, PAF-induced, GFP fluorescence overnight;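 active = at least 50% inhibition at 5 µM, scaled per plate between neutral and stimulator controls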;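 note: PAF is a Pseudomonas aeruginosa culture filtrate used as stimulus; plate controls were PAF-stimulated DMSO wells for no effect and unstimulated DMSO wells for full effect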
TWEAK-Fn14 inh – inhibitors of TWEAK-Fn14 interaction signaling. TWEAK-stimulated Fn14 reporter cells, luciferase luminescence, 8 h. inhibition, % at 10 µM. 360,000 compounds, 2% hits. AID 1159606; in the data active = inhibition above about 50%
HIF-2a inh – HIF-2a inhibition; inhibition, % at 18.8 µM; 360,000 compounds, 0.72% hits; 786-0 RCC cells HIF-2a reporter, luciferase luminescence, overnight;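 active = inhibition of the luminescence signal of 40% or more relative to plate controls, in a single-dose primary screen at 18.75 µM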
Peg3 prom inh – reduces Peg3 promoter-driven luciferase expression in HeLa. HeLa PEG-Prom luciferase reporter, luminescence, overnight. inhibition, % at 20 µM. 360,000 compounds, 1.7% hits;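 active = inhibition of at least 50% at 20 µM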
TROY NFkB inh – blocks TROY-dependent signaling in reporter cells; Q293 LMP1-TROYcd NF-kB luciferase reporter, 4 h; 360,000 compounds, 0.98% hits; inhibition, % at 10 µM; AID 1347056;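 active = compounds whose plate-normalised and pattern-corrected inhibition of the luciferase reporter signal at the single screening dose is 50% or more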
KKLEB cytotox – reduces viability of KKLEB cystic fibrosis airway cells; activity change (cytotoxicity), % at 5 µM; KKLEB CF airway cells viability, ATPlite luminescence, overnight; stronger effect = lower value; cells stimulated with P. aeruginosa culture filtrate; AID 602141; 360,000 compounds, 0.36% hits;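 active = corrected activity change at or below -50% at 5 µM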
Numbers without * were called inactive. Most compounds without a hit are left out; they make up all but 4% or so of the library.

SMILES	CF NFkB block	TWEAK-Fn14 inh	HIF-2a inh	Peg3 prom inh	TROY NFkB inh	KKLEB cytotox
COC1=C(C)C(=O)C2=C(C1=O)C1C3CC4=C(C(=O)C(OC)=C(C)C4=O)C(CNC(=O)C(C)=O)N3C(C#N)C(C2)N1C (stereo not given)	81*	100*	78*	101*	63*	-44
COc1cccc(C(=O)Nc2nc(-c3ccc(S(=O)(=O)N4CCOCC4)cc3)cs2)c1	-5	70*	8	68*	64*	-13
CCOc1ccc(/C=C2\SC(=O)N(CCNC(=O)C3COc4ccccc4O3)C2=O)cc1OC (stereo not given)	0	40	-36	13	51*	1
COCCNC(=O)C1(C)CCCN(Cc2ccc(OCc3ccccc3)cc2)C1 (stereo not given)	1	18	2	-8	10	-6
COc1cc(/C=C2\SC(=O)N(Cc3ccc(F)cc3)C2=O)cc([N+](=O)[O-])c1O	26	43	11	30	22	-12
COC(=O)[C@@]1(Cc2ccccc2)[C@H]2C(=O)N(C)C(=O)[C@H]2[C@H]2CN=C(SCC3CC3)N21	1	16	5	-12	-1	3
Nn1c(SCc2ccc([N+](=O)[O-])cc2)nc2ccccc2c1=O	-10	-2	-11	-11	-5	-1
CCN(CC)S(=O)(=O)c1ccc(C)c(NC(=O)CNCc2ccccc2OC)c1	6	-1	9	7	-3	0
CN(C)S(=O)(=O)Oc1ccc(C(=O)Nc2cccc(Cl)c2)cc1	9	-51	-203	-258	-38	7
Cc1n[nH]c(=O)c2c(NC(=O)CSc3nnc(-c4ccco4)n3C)oc(C)c12	-19	2	0	13	-21	-8
CC(=O)c1ccc(N2CCC(c3cc(-c4ccc(Cl)cc4)n[nH]3)CC2)c([N+](=O)[O-])c1	-12	62*	-16	23	48	2
Cc1ccc(-c2nc(N/N=C/c3ccncc3)c3ccccc3n2)cc1	-28	76*	-174	-23	43	-95*
COc1ccc(N2CCCn3c2nc2c3c(=O)n(CCc3ccccc3)c(=O)n2C)cc1	-8	36	6	52*	9	-5
CCOC(=O)c1cn2nc(N3CCCC3)ccc2n1	-11	79*	-27	6	48	-1
O=[N+]([O-])c1cccc(S(=O)(=O)N2CCN(c3ccccn3)CC2)c1	-13	60*	4	-3	9	12
Cc1ccc2c(c1)C(=O)C(=O)N2CCOc1ccccc1	37	-23	-104	-74	-41	-17
COc1cccc(-c2nnc(SCCC(=O)O)n2C)c1	-2	-9	15	12	-3	7
Cc1ccccc1/C=N/Nc1ccnc2cc(Cl)ccc12	-57	-69	-53	94*	-5	-23
CN1CCN(c2ccc(CNC(=O)c3ccc(-c4ccc(F)c(F)c4)c4ccoc34)cc2)CC1	-16	-66	-30	63*	10	9
COc1ccc(-c2nc(N/N=C(\C)c3ccc(O)cc3)c3ccccc3n2)cc1	56*	-9	-186	-31	-31	-21
CCC(=O)Nc1nnc(S(=O)(=O)N(CC)c2ccc(Cl)cc2)s1	4	20	17	8	11	1
COc1ccc(CCNC(=O)C2CCN(C(=O)c3ccc(Br)cc3)CC2)cc1OC	-2	-6	13	-5	6	8
Cc1ccc(NC(=O)c2ccc(OCC3CCCO3)cc2)c(C)c1 (stereo not given)	8	-9	-5	2	12	3
COc1cccc(CNCCNC(=O)c2nonc2N)c1	0	9	5	-4	12	-6
C/C(=C\CNc1ncnc2nc[nH]c12)CO	5	7	4	-7	-1	9
CCc1cccc(NC(=S)Nc2cccc3ccccc23)c1	3	6	-73	-31	52*	20
CCCCCCCC[n+]1cccc2c3ccccc3ccc21	38	83*	-40	54*	54*	-27
CN1/C(=C\C(=O)c2ccco2)C(C)(C)c2ccccc21	2	61*	-19	-37	36	-34

Screening data deposited in PubChem by Sanford-Burnham Center for Chemical Genomics.
